Data on 36 molecules can be found in PubChem BioAssay (NCATS).

Each structure is given as a SMILES string. Results filed as inconclusive are left out. Where a call stands in place of a potency, no number is given. The source made the active and inactive calls. Calls come from the whole dose curve; as a rule, active = well fitted inhibition curve with a large enough effect; inconclusive = small, poorly fitted or top-dose-only effect; inactive = flat fitted curve, though single readings scatter.

The assay is described as follows: qHTS for Inhibitors of Plasmodium falciparum (DD2) proliferation (AID 504314).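 Note: parasite DNA measured by SYBR Green fluorescence after red cell lysis.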 The settings on record: P. falciparum Dd2 in erythrocytes, SYBR Green growth, 72 h; series mostly up to 1.12 µM. An outline of the steps:
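SYBR Green DNA-fluorescence growth assay: infected RBCs at 0.3% parasitemia, 2.5% hematocrit, 72 h compound exposure, 37C, 5% CO2; overnight lysis with dye at RT; normalized to 0.29 uM artemisinin and vehicle.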
Turning to `CC1(OC(=O)CCc2ccccc2)C(=O)C=C2C=C(c3ccc(C#N)cc3)N(c3ccccc3)C=C2C1=O` (stereo unspecified), the Potency result is “inactive”. For `CCCCC1=CC2=CC(=O)C(C)(OC(=O)CC)C(=O)C2=CN1CCCN(CC)CC` (stereo unspecified) the value was “inactive”; for `COC(=O)C(C(=O)OC)C1c2ccccc2C=C(C)N1C(=O)OC` (stereo unspecified), “inactive”. As for `COC(=O)C1=C(C(=O)OC)[C@@H]2Nc3ccccc3[C@@]23C[C@@H](C(=O)OC)N(S(=O)(=O)c2c(C)noc2C)C3=N1`, the Potency result was “inactive”.

As for `C/C=C/C1=Cc2ccccc2C(CC(=O)OC)N1C(=O)OC` (stereo unspecified), the Potency result is “inactive”.

For the molecule `C=CCN1C=C2C(=O)C(C)(OC(=O)CC)C(=O)C=C2C=C1CCCC` (stereo unspecified), the Potency entry was “inactive”. As for `CCCCS(=O)(=O)N1C2=NC(C(=O)OC)=C(C(=O)OC)[C@@H]3N(C)c4ccc(OC)cc4[C@]23C[C@H]1C(=O)OC`, the Potency result is “inactive”. For `COC(=O)C1=C(C(=O)OC)[C@@H]2Nc3ccccc3[C@@]23C[C@@H](C(=O)OC)N(C(=O)c2ccc(Br)cc2)C3=N1` the value was “inactive”; for `C=CCOC(=O)N[C@H](C(C(=O)OC)=C(C)NCc1ccccc1)c1ccc(C)cc1`, “inactive”. Take `CCCCC1=CC2=CC(=O)C(C)(OC(=O)CC)C(=O)C2=CN1C1CCCC1` (stereo unspecified): the Potency entry was “inactive”. For `CCCCC1=CC2=CC(=O)C(C)(OC(=O)CC)C(=O)C2=CN1c1ccncc1` (stereo unspecified) the value was “inactive”; for `C=CCN1c2ccccc2[C@]23C[C@@H](C(=O)OC)N(S(=O)(=O)c4ccc(C#N)cc4)C2=NC(C(=O)OC)=C(C(=O)OC)[C@H]13`, “inactive”. For `CC1(OC(=O)CCc2ccccc2)C(=O)C=C2C=C(c3ccc(C#N)cc3)N(C3CCCC3)C=C2C1=O` (stereo unspecified) the value was “inactive”.

With `CCCCc1nc2c(c3c1C[C@H](C)OC3)CN(C(=O)c1cc(I)ccc1F)CC2`, the Potency result was “inactive”.

Take `COC(=O)C1=C(C(=O)OC)[C@@H]2N(C)c3ccccc3[C@@]23C[C@@H](C(=O)OC)N(S(=O)(=O)c2cccs2)C3=N1`: the Potency entry was “inactive”. For `COC(=O)C1=C(C(=O)OC)[C@@H]2Nc3ccccc3[C@@]23C[C@@H](C(=O)OC)N=C3N1` the value was “inactive”; for `CCCCS(=O)(=O)N1C2=NC(C(=O)OC)=C(C(=O)OC)[C@@H]3N(C)c4ccccc4[C@]23C[C@H]1C(=O)OC`, “inactive”.

Consider `CCCCc1nc2c(c3c1C[C@H](C)OC3)CN(S(=O)(=O)c1c(C)noc1C)CC2`, for which the Potency entry is “inactive”. For `CCOC(=O)CN1C(=O)N[C@@H](CCc2ccccc2)[C@H](C(C)=O)[C@H]1C` the value was “inactive”; for `COc1ccc(-c2nc3c(c4c2C[C@H](c2ccccc2)OC4)CN(S(=O)(=O)c2c(C)noc2C)CC3)c(C)c1`, “inactive”. For `COC(=O)CCCC1=CC2=C(c3ccccc3)C(=O)C(C)(OC(=O)C3CCCC3)C(=O)C2=CN1CCCOC(C)C` (stereo unspecified) the value was “inactive”. For `C[C@H]1Cc2c(COc3ccccc3)nc3c(c2CO1)CN(S(=O)(=O)c1ccc(C#N)cc1)CC3` the value was “inactive”; for `COC(=O)CCC(=O)OC1(C)C(=O)C=C2C=C(C3CC3)N(c3ccc(OC)cc3)C=C2C1=O` (stereo unspecified), “inactive”. `CC[C@@H](C)CN1C(=O)N[C@@H](c2ccccc2)C(C(C)=O)=C1C`: the Potency result was “inactive”.

In the case of `C=CCN1C=C2C(=O)C(C)(OC(=O)c3cnc4ccccc4n3)C(=O)C=C2C=C1/C=C/COC` (stereo unspecified), the Potency result is “inactive”.

`C=CCN1c2ccccc2[C@]23C[C@@H](C(=O)OC)N(S(=O)(=O)c4ccc5c(c4)OCCN5C)C2=NC(C(=O)OC)=C(C(=O)OC)[C@H]13`: the Potency entry is “inactive”. For `CCCCC1=CC2=CC(=O)C(C)(OC(=O)CC)C(=O)C2=CN1CCOC` (stereo unspecified) the value was “inactive”; for `CCCCC1=CC2=CC(=O)C(C)(OC(=O)CC)C(=O)C2=CN1CCc1ccccn1` (stereo unspecified), “inactive”; for `CCOC(=O)CN1C(=O)N[C@@H](CCc2ccccc2)C(C(=O)OC)=C1C`, “inactive”. For `Cc1ccc(S(=O)(=O)N2CCc3nc(-c4ccccc4)c4c(c3C2)CO[C@@H](C)C4)cc1` the value was “inactive”; for `COC(=O)C1=C(C(=O)OC)[C@@H]2N(Cc3ccccc3)c3ccccc3[C@@]23C[C@@H](C(=O)OC)N(S(=O)(=O)c2c(C)noc2C)C3=N1`, “inactive”. For `Cc1cc2c(c(=O)n1-c1ccccc1)[C@H]1O[C@](c3ccsc3)(Cc3cc(C#N)ccc31)O2` the value was “inactive”; for `COC(=O)C1=C(C)N(Cc2ccco2)C(=O)N[C@@H]1c1ccc(Br)cc1`, “inactive”. For the molecule `COC(=O)N1C(C)=Cc2ccccc2C1C/C(C)=C/C(C)=O` (stereo unspecified), the Potency entry was “inactive”. For `CCCCC1=CC2=CC(=O)C(C)(OC(=O)CC)C(=O)C2=CN1CCCCO` (stereo unspecified) the value was “inactive”. For `COCCN1C=C2C(=O)C(C)(OC(=O)CCc3ccccc3)C(=O)C=C2C=C1c1ccc(C#N)cc1` (stereo unspecified) the value was “inactive”.
